Compound activity deposited in PubChem by National Center for Advancing Translational Sciences (NCATS).
This is a sample that favours compounds with a hit; in the whole collection about 21% have one here.
Shiga inhibitor: A qHTS for Small Molecule Inhibitors of Shiga Toxin; hit rate 9.2% among 290,000; AID 2315, 2010; Vero cells, Shiga toxin protein synthesis inhibition reporter; inhibition, % at 38.7 µM; in the data active = inhibition mostly above about 28%, no sharp cut-off; inactive = mostly below about 43%; note: 0% is about no effect
Pf growth 48h: Primary qHTS for delayed death inhibitors of the malarial parasite plastid, 48 hour incubation. P. falciparum luciferase growth in erythrocytes, 48 h. Potency, µM (titrated, usually from 28.7 µM), for inactives: at the top dose activity change, negative = inhibition, hits mostly inhibitors. hit rate 5.9% among 310,000. AID 504832, 2011; note: potency is the fitted concentration of half-maximal effect; % is set by controls: 0 for no effect and ±100 for the full control effect
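Compounds are pin-transferred into medium, infected erythrocytes (2% hematocrit, 0.1% parasitemia final) are added, and plates sit one parasite generation at 37 C in 5% CO2. Detection reagent is then added and luminescence measured.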
Sm TGR inh: qHTS Assay for the Inhibitors of Schistosoma Mansoni Peroxiredoxins; Schistosoma mansoni thioredoxin glutathione reductase (TGR), Q962Y6; purified TGR, DTNB reduction, TNB absorbance 405 nm; Potency, µM (doses to about 114 µM), for inactives: at the highest dose activity change, negative = inhibition, hits mostly inhibitors; hit rate 3% among 360,000; note: potency is the fitted concentration of half-maximal effect; % is set by controls: 0 for no effect and ±100 for the full control effect; nearly all actives have a fitted effect of over 60% in size
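First, TGR (20 nM dispensed) and NADPH were mixed with compound. Second, a 15 min room-temperature incubation followed. Third, further NADPH and then DTNB were added to start the reaction. Finally, TNB absorbance was monitored kinetically.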
Pf growth 96h: Primary qHTS for delayed death inhibitors of the malarial parasite plastid, 96 hour incubation; P. falciparum luciferase reporter growth, 96 h; Potency, µM (doses to about 28.7 µM), for inactives: at the highest dose activity change, negative = inhibition, actives largely listed as inhibitors; hit rate 6.9% among 320,000; AID 504834, 2011; note: potency is the fitted concentration of half-maximal effect; % is set by controls: 0 for no effect and ±100 for the full control effect
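Two parasite generations (96 h, 37 C, 5% CO2) of compound exposure in infected erythrocytes (0.05% parasitemia, 2% hematocrit). Luciferase-reporter P. falciparum; decreased luminescence indicates inhibited growth, aimed at apicoplast-acting delayed death.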
CHX counter: Cycloheximide Counterscreen for Small Molecule Inhibitors of Shiga Toxin | cell reporter, cycloheximide protein synthesis inhibition counterscreen | max response, % | hit rate 12% among 300,000 | AID 2314, 2010; in the data active = max response mostly above about 13%, no sharp cut-off; inactive = mostly below about 14%; note: read at 38.3 µM for the half of the compounds with a filed dose; 0% is about no effect
NS1 function inh: qHTS Assay for Inhibitors of Influenza NS1 Protein Function | Potency, µM (doses to about 46.1 µM), without a hit: at the highest dose activity, positive = more growth | hit rate 0.4% among 270,000 | AID 2326, 2010; calls by dose curve; note: potency is the fitted concentration of half-maximal effect; actives are rising curves; nearly all actives have a fitted effect of over 50% in size
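Read-out: OD600 growth recovery of NS1-expressing budding yeast. Cells grown overnight at 30C in -URA glucose medium, washed, resuspended and diluted 1:100 in 2% galactose assay medium, pH 6.0. Same strain lacking NS1 served as positive control.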
* marks the source's active call; other numbers are inactive results; ? = inconclusive; . = no result shown. Unless noted, calls come from the whole dose curve; as a rule, active = well fitted curve in the direction sought with a large enough effect; inconclusive = small, poorly fitted or top-dose-only effect, or another doubt; inactive = no such curve, though single readings can be large; an effect the other way counts as inactive or inconclusive.

SMILES | Shiga inhibitor | Pf growth 48h | Sm TGR inh | Pf growth 96h | CHX counter | NS1 function inh
Cn1cccc1/C=N/N1CCN(Cc2ccccc2)CC1 | -1.3 | -10.1% | -29.0% | 14.2% | 15.2 | 2.3%
NS(=O)(=O)c1ccc(NC(=O)CSc2nc3ccccc3n2-c2ccccc2)cc1 | -17.0 | ? | 1.0% | ? | -6.6 | 12.4%
O=C(CNC(=O)Cc1cccc2ccccc12)NCc1ccc(F)cc1 | -11.2 | -16.6% | 6.0% | 0.0% | -5.6 | 5.4%
Cc1nc(SCC(=O)c2ccccc2)n[nH]1 | 15.1 | 44.1% | -2.7% | 30.7% | 63.2 | -53.2%
CCN(CC(=O)Nc1ccc2c(c1)OCCO2)C(=O)/C=C/c1ccc(OC)cc1OC | 59.8* | 13.2% | -1.0% | 12.3% | 28.5* | -35.1%
Cc1ccc(Cn2c(/C=C/c3ccco3)nc3ccccc32)cc1 | 160.5* | -13.5% | 11.2µM* | ? | 103.4* | -15.9%
CN(N=Nc1cccc([N+](=O)[O-])c1)c1ccccc1 | 87.7* | 92.6% | 29.9% | -4.1% | 56.6* | 2.8%
COC(=O)C1=C(C)N(Cc2ccco2)C(=O)N[C@H]1c1ccccc1 | -10.3 | -9.3% | 20µM* | -7.9% | 6.6 | -12.7%
CCC1C(=O)CC(c2ccco2)NC1c1ccco1 (centres undefined) | 32.3 | -16.8% | -24.9% | -4.5% | 2.6 | 1.7%
NC(=O)C1CCC(NC(=O)OCc2ccccc2)CC1 (centres undefined) | 17.5 | 34.1% | ? | 6.57µM* | -0.5 | -2.1%
COCCN1CCN(C(=O)c2ccc3nc(Cc4ccccc4F)oc3c2)CC1 | 15.4 | -2.9% | 5.0% | ? | 9.3 | 0.8%
Cc1ccc(S(=O)(=O)NCCc2nc3ccccc3[nH]2)cc1 | -4.6 | 8.9% | 0.0% | ? | 1.3 | -3.8%
O=[N+]([O-])c1ccc2nc(NCCCO)nc(-c3ccccc3)c2c1 | 3.7 | ? | -0.8% | 11.7µM* | -4.9 | -4.3%
CCOC(=O)C1CCN(C(=O)c2ccc(OC3CCN(C(=O)COC)CC3)cc2)CC1 | 28.2 | 5.7% | -21.3% | 20.9% | 10.7* | 9.9%
COc1ccc(NC(=O)c2c(Nc3ccccc3)sc(C(=O)c3ccc(F)cc3)c2N)cc1 | 39.3 | ? | -10.9% | . | 7.2 | -2.2%
Cc1ccc(N2CC(C(=O)Nc3cc(C)on3)CC2=O)cc1 (centres undefined) | -2.3 | -10.4% | 45.8% | 3.9% | -4.3 | -2.0%
CCCCNC(=O)Nc1ccccc1C(=O)Nc1ccc(OC)cc1 | -10.4 | . | 3.0% | 306.3% | -0.3 | -9.7%
COc1cnc(SCc2c(Cl)cccc2Cl)nc1Cl | -5.9 | -0.5% | 32.5% | ? | 5.8 | -66.7%
CC(=Nc1ccccc1)C1=C(O)CSC1=O | 49.1 | . | 0.0% | 0.2% | 32.1* | 4.6%
Cc1cnc(CNC(=O)CC2C(=O)NCCN2Cc2ccccc2F)cn1 (centres undefined) | -17.0 | ? | -24.0% | 2.8% | -3.7 | -3.2%
CSc1ccc(NC(=O)CC(C)=O)cc1 | 5.2 | . | -1.5% | . | 0.5 | 2.9%
O=C(NCC(=O)N(c1ccccc1)C(C(=O)NC1CCCC1)c1cccnc1)c1cccs1 (centres undefined) | -8.0 | -13.3% | ? | 13.8% | -2.2 | 8.0%
COc1cc(/C=N/NC(=O)CN(Cc2ccco2)S(=O)(=O)c2ccccc2)ccc1O | -3.7 | -8.3% | -12.6% | ? | 17.7* | 12.8%
COc1ccc(/C(C)=N/NC(=O)c2ccccc2N)cc1 | 77.9* | ? | 1.2% | 3.7µM* | 34.2* | .
CC(=O)N1CSCC1C(=O)NNS(=O)(=O)c1ccccc1 (centres undefined) | -4.4 | 26.7% | -0.7% | 47.4% | -0.8 | -0.2%
